CYP2C9 act = activators of human CYP2C9; actives 1.4% (n = 96,000); P11712; activation factor at 5 µM; recombinant CYP2C9, luciferin-H conversion, luminescence; hits give high values; factor 1 = untreated enzyme, 0 = blocked;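 active means activation factor of 2 or more for CYP2C9 at a 5 µM dose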;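 further: 0 = sulfaphenazole-blocked wells and 1 = vehicle-only wells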
CYP2C9 inhib = inhibitors of human CYP2C9; actives 20% (n = 96,000); AID 777; P11712; CYP2C9 Supersomes, luciferin-H conversion, luminescence; inhibition, % at 5 µM;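 active means blocking of liver enzyme CYP2C9 beyond about 50% at 5 µM, limit read from the data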
PostGolgi yeast = growth inhibition of a yeast mutant, post-Golgi transport screen | AID 739 | inhibition, % at 10 µM | actives 0.9% (n = 98,000) | post-Golgi transport phenotypic cell assay;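 further: yeast cells grown in 1536-well plates; yeast grown about 18 h at 30C before absorbance read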
CYP2C19 activ = activators of human cytochrome P450 2C19; recombinant CYP2C19, luciferin-H EGE luminescence; hits give high values; 0 = fully inhibited enzyme, 1 = untreated enzyme; activation factor at 5 µM; 96,000 tested, under 10 active; AID 1025;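 active means activation factor of at least 2 at 5 µM in the primary screen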;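 further: 0 = wells with 2.5 mM tranylcypromine and 1 = vehicle-only wells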
Target sequence (P33261 whole entry, looked up): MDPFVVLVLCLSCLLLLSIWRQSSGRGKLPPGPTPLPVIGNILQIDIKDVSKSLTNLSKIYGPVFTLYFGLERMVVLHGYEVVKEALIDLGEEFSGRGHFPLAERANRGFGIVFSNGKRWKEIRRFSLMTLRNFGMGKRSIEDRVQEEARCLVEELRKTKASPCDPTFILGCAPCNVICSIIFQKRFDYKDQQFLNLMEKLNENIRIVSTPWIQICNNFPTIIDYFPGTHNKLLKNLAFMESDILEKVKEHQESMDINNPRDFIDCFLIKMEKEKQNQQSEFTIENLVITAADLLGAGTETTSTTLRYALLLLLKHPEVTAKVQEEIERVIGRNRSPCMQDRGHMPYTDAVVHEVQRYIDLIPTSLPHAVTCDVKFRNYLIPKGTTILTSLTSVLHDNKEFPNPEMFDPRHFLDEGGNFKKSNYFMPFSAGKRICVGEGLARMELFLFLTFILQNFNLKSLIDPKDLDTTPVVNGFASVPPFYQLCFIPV
CYP2C19 inhib = human CYP2C19 inhibition. inhibition, % at 5 µM. P33261. actives 21% (n = 96,000). CYP2C19 Supersomes, luciferin-H EGE luminescence, 30 min. AID 778;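 active means CYP2C19 inhibition above a set limit at 5 µM in the primary screen, cut at about 50% in these data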;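 further: plate controls were negative control wells for no effect and 2.5 mM tranylcypromine positive control for full effect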
PostGolgi ctrl = yeast control strain growth, post-Golgi counter-screen; AID 738; efflux-deficient yeast background strain, growth absorbance A615, 16 h; inhibition, % at 10 µM; actives 5% (n = 98,000)
Active calls of the source: *. Shown are actives, neighbours in structure and some others; about 32% of the full set was active somewhere. Unless noted, no stated cut-off is given here; in the data, active means inhibition above about 30%; inactive means the rest.

COc1ccc(-c2csc(NC(=O)c3cccc(S(=O)(=O)N4CCN(C)CC4)c3)n2)cc1 was read as CYP2C9 act 0.9, CYP2C9 inhib 7, PostGolgi yeast 17, CYP2C19 activ 0.9, CYP2C19 inhib 10 and PostGolgi ctrl 7.
For CS(=O)(=O)N(CC(=O)NCCSC1CCCCC1)c1ccc2c(c1)OCO2 the results were CYP2C9 act 0.4, CYP2C9 inhib 56*, PostGolgi yeast 1, CYP2C19 activ 0.3, CYP2C19 inhib 70* and PostGolgi ctrl 15.
Screening Cc1cc(C(F)F)n2nc(C(=O)Nc3cc(C)on3)nc2n1 returned CYP2C9 act 0.7, CYP2C9 inhib 26, PostGolgi yeast 2, CYP2C19 activ 0.9, CYP2C19 inhib 7 and PostGolgi ctrl 3.
For CC1CCCC(C)N1c1nnc(NC(=O)c2cc(-c3ccc(Br)cc3)on2)s1 (configuration not stated) the results were CYP2C9 act 0.3, CYP2C9 inhib 74*, PostGolgi yeast 4, CYP2C19 activ 0.5, CYP2C19 inhib 52* and PostGolgi ctrl 31*.
Screening CC(C)C(=O)Nc1ccc(C(=O)NNC(=O)C(c2ccccc2)c2ccccc2)cc1 returned CYP2C9 act 0.9, CYP2C9 inhib 6, PostGolgi yeast -2, CYP2C19 activ 1.1, CYP2C19 inhib -8 and PostGolgi ctrl 16.
Cc1ccc(CNC(=O)C2CC(c3cccc([N+](=O)[O-])c3)=NO2)o1 (configuration not stated) was read as CYP2C9 act 1.2, CYP2C9 inhib -18, PostGolgi yeast -5, CYP2C19 activ 0.9, CYP2C19 inhib 11 and PostGolgi ctrl 3.
For O=C(NCc1ccco1)c1cnc2ccccn2c1=O the results were CYP2C9 act 0.4, CYP2C9 inhib 55*, PostGolgi yeast 0, CYP2C19 activ 1, CYP2C19 inhib 2 and PostGolgi ctrl 0.
For CC(C)c1cc(N2CCN(C(=O)c3ccco3)CC2)n2c(nc3ccccc32)c1C#N the results were CYP2C9 act 0.3, CYP2C9 inhib 74*, PostGolgi yeast -15, CYP2C19 activ 0.4, CYP2C19 inhib 63* and PostGolgi ctrl 2.
O=C(CS(=O)c1ccc(C(F)(F)F)cc1[N+](=O)[O-])Oc1ccc(Cl)cc1 (configuration not stated) was read as CYP2C9 act 0.7, CYP2C9 inhib 31, PostGolgi yeast 5, CYP2C19 activ 1, CYP2C19 inhib 2 and PostGolgi ctrl 4.
CN(CC(CC(=O)Nc1nncs1)c1ccccc1)S(=O)(=O)c1ccc(Br)cc1 (configuration not stated) was read as CYP2C9 act 0.4, CYP2C9 inhib 57*, PostGolgi yeast 1, CYP2C19 activ 0.1, CYP2C19 inhib 94* and PostGolgi ctrl 10.
Screening O=C(Nc1ccc(Cc2ccncc2)cc1)c1ccco1 returned CYP2C9 act 0, CYP2C9 inhib 98*, PostGolgi yeast -1, CYP2C19 activ 0, CYP2C19 inhib 96* and PostGolgi ctrl 7.
For O=C(NCCC1=CCCCC1)c1ccc(Cl)c(S(=O)(=O)N2CCOCC2)c1 the results were CYP2C9 act 0.4, CYP2C9 inhib 60*, PostGolgi yeast -5, CYP2C19 activ 0.5, CYP2C19 inhib 51* and PostGolgi ctrl 9.
Screening COCCn1c(SCC(=O)Nc2ccc(NC(=O)c3ccco3)c(OC)c2)nc2ccccc2c1=O returned CYP2C9 act 0.8, CYP2C9 inhib 21, PostGolgi yeast 16, CYP2C19 activ 1, CYP2C19 inhib -2 and PostGolgi ctrl -4.
Screening CCc1nc(N)c(C#N)c(-c2ccncc2)c1C returned CYP2C9 act 0.3, CYP2C9 inhib 73*, PostGolgi yeast -13, CYP2C19 activ 0, CYP2C19 inhib 100* and PostGolgi ctrl 1.
CC(C)Cc1nc(SCC(=O)Nc2ccc(S(N)(=O)=O)cc2)n[nH]1 was read as CYP2C9 act 0.8, CYP2C9 inhib 21, PostGolgi yeast -6, CYP2C19 activ 0.8, CYP2C19 inhib 18 and PostGolgi ctrl 0.
`Cc1ccc(NC(=O)c2ccc(S(=O)(=O)NCC3CCCO3)cc2)cc1` (configuration not stated) gave CYP2C9 act 0.9, CYP2C9 inhib 14, PostGolgi yeast -4, CYP2C19 activ 0.9, CYP2C19 inhib 7 and PostGolgi ctrl 7.
Screening CCC(c1nnnn1CC1CCCO1)N(CCN1CCOCC1)Cc1cc2cc(C)ccc2[nH]c1=O (configuration not stated) returned CYP2C9 act 1.1, CYP2C9 inhib -12, PostGolgi yeast -19, CYP2C19 activ 1.1, CYP2C19 inhib -14 and PostGolgi ctrl -3.
For COc1ccc(CCNC(=O)CSc2nnc(CNC(=O)c3ccccc3F)o2)cc1OC the results were CYP2C9 act 0.8, CYP2C9 inhib 15, PostGolgi yeast 16, CYP2C19 activ 0.9, CYP2C19 inhib 6 and PostGolgi ctrl 1.
Screening COc1ccc(C2CC(=O)C(C=NCCN3CCN(C(C)=O)CC3)=C(O)C2)cc1OC (configuration not stated) returned CYP2C9 act 1.1, CYP2C9 inhib -6, CYP2C19 activ 1 and CYP2C19 inhib -4.
For CN(CC(=O)NCCc1ccccc1)S(=O)(=O)c1ccc(Br)cc1 the results were CYP2C9 act 1.8, CYP2C9 inhib -76, PostGolgi yeast -5, CYP2C19 activ 0.5, CYP2C19 inhib 47 and PostGolgi ctrl 3.
For O=Nc1c(O)n(Cc2ccc(Cl)cc2Cl)c2ccccc12 the results were CYP2C9 act 0.4, CYP2C9 inhib 60*, PostGolgi yeast 34*, CYP2C19 activ 0.7, CYP2C19 inhib 33 and PostGolgi ctrl 65*.
For COc1cc(C(=O)N2CCCC(c3nc(-c4cccs4)no3)C2)cc(OC)c1OC (configuration not stated) the results were CYP2C9 act 0.5, CYP2C9 inhib 47, PostGolgi yeast -5, CYP2C19 activ 0.4, CYP2C19 inhib 56* and PostGolgi ctrl 10.
For Cc1ccccc1NS(=O)(=O)c1cc(C(=O)NCCSC2CCCCC2)ccc1C the results were CYP2C9 act 0.4, CYP2C9 inhib 63*, PostGolgi yeast 4, CYP2C19 activ 0.6, CYP2C19 inhib 42 and PostGolgi ctrl 20.
For CCOC(=O)N1CCN(C(=O)c2cnn3c(C(F)F)cc(-c4ccc(C)cc4)nc23)CC1 the results were CYP2C9 act 0.9, CYP2C9 inhib 12, PostGolgi yeast 12, CYP2C19 activ 0.7, CYP2C19 inhib 29 and PostGolgi ctrl 11.
`CC1(C)NC(=O)N(CCOCCOc2c(Cl)cc(Cl)cc2Cl)C1=O` gave CYP2C9 act 0.6, CYP2C9 inhib 40, PostGolgi yeast -5, CYP2C19 activ 0.4, CYP2C19 inhib 56* and PostGolgi ctrl 4.
For COc1cccc(/C=N/NC(=O)CCc2ccccc2)c1 the results were CYP2C9 act 0.9, CYP2C9 inhib 5, PostGolgi yeast 19, CYP2C19 activ 0.4, CYP2C19 inhib 60* and PostGolgi ctrl 2.
For Cn1c(SCC(=O)c2ccc(F)cc2)nc2cccnc21 the results were CYP2C9 act 1.1, CYP2C9 inhib -15, PostGolgi yeast -18, CYP2C19 activ 0.2, CYP2C19 inhib 85* and PostGolgi ctrl -3.

Bioassay records from PubChem BioAssay.
